From PubChem BioAssay (Tox21)
Values joined by “and” are separate entries in the source; they are usually repeats but may differ in a detail not shown here. Equal entries are not always repeated. Results filed as inconclusive are left out. Where a call stands in place of a potency, no number is given. Where a structure was tested more than once in an assay, its records may differ in their call. Active and inactive are the calls of the source. Unless noted, calls follow the shape of the dose curve; as a rule, active = well fitted curve in the direction sought with a large enough effect in the repeat runs; inconclusive = weak or mixed curves; inactive = no such curve, though single readings can be large; an effect the other way counts as inactive or inconclusive.

Assays:
[1] = molecular target: Nuclear receptor subfamily 1 group I member 3 (Homo sapiens) (UniProt Q14994); assay: qHTS assay to identify small molecule antagonists of the constitutive androstane receptor (CAR) signaling pathway (AID 1224838); also: nearly all actives have a fitted effect of over 40% in size; also: potency is read from the fitted curve at half-maximal effect
Chain of Nuclear receptor subfamily 1 group I member 3 (Homo sapiens) (Q14994 whole entry, looked up): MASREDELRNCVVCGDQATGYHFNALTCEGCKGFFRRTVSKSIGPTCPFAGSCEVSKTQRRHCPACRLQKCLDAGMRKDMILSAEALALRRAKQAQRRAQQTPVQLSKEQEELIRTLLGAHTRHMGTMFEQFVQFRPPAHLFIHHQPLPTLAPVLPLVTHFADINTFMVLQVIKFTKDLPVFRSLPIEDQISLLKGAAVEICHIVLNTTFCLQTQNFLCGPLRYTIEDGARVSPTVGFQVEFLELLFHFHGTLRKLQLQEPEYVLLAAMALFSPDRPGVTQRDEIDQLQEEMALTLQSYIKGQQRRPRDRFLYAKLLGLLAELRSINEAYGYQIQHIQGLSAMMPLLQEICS
Summary of the method: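 Inhibition of CITCO-driven (50 nM final) CYP2B6 reporter expression is measured in HepG2 cells stably carrying hCAR. Fifteen compound concentrations are applied for 24 h at 37 C, followed by luciferase luminescence.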

[2] = qHTS assay to identify small molecule antagonists of the estrogen related receptor signaling pathway with the pleiotropic PPARgamma coactivator (PGC) from Tox21 10K library - cell viability counter screen (AID 1224840; active = well fitted cell-killing curve with a large enough effect in the repeat runs, not every such curve was filed as active; also: potency is read from the fitted curve at half-maximal effect; nearly all actives have a fitted effect of over 40% in size)
Summary of the method: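 Readout: fluorescence intensity from CellTiter-Fluor after 30 min at 37 C/5% CO2. Preceded by 17.5 h treatment of PGC/ERR cells with DMSO-dissolved compounds, added 6 h post-seeding.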

[3] = qHTS assay to identify small molecule agonists of the hypoxia (HIF-1) signaling pathway - cell viability counter screen (AID 1224844; calls by dose curve; also: nearly all actives have a fitted effect of over 50% in size; also: potency is read from the fitted curve at half-maximal effect)
Summary of the method: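 In this counter screen, HRE-bla ME-180 cell viability after 17 hrs of compound exposure at 37C was read by CellTiter-Glo luminescence, multiplexed with the beta-lactamase reporter measurement.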

[4] = qHTS assay to identify small molecule agonists of H2AX - cell viability counter screen (AID 1224847; calls by dose curve; also: potency is read from the fitted curve at half-maximal effect; nearly all actives have a fitted effect of over 30% in size)
Summary of the method: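 Wild-type CHO-K1 cells (10% FBS medium) were plated overnight at 37C, exposed to compounds at 15 concentrations for 3 hr at 37C (0.76% DMSO final), and viability was read as CellTiter-Glo luminescence after 30 min at room temperature.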

[5] = qHTS assay to identify small molecule antagonists of the estrogen related receptor (ERR) signaling pathway from Tox21 library (AID 1224848); also: nearly all actives have a fitted effect of over 50% in size; also: potency is read from the fitted curve at half-maximal effect
Summary of the method: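 Tox21 10K compounds in DMSO tested for ERR pathway antagonism in NTP's ERR cell line; 18 h, 37 C exposure; ONE-Glo luminescence.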

[6] = A CellTox Green Cytotoxicity Assay to monitor cytotoxicity in HEK293 cells - 0 hour (AID 1224869); also: nearly all actives have a fitted effect of over 50% in size
Summary of the method: (§1)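 Real-time, in one plate: 600 HEK293 cells/well with dead-cell DNA dye, pinned compound after 5 h, 37 C incubation over 40 h; viable cells give no appreciable fluorescence.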

[7] = A CellTox Green Cytotoxicity Assay to monitor cytotoxicity in HEK293 cells - 40 hour (AID 1224871); also: nearly all actives have a fitted effect of over 45% in size; also: potency is read from the fitted curve at half-maximal effect
Summary of the method: as §1

[8] = qHTS RealTime-Glo MT Cell Viability Assay in HEK293 cells - 16 hour (AID 1224872); also: nearly all actives have a fitted effect of over 50% in size; also: potency is read from the fitted curve at half-maximal effect
Summary of the method: (§2)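 Assay medium contained NanoLuc luciferase plus cell-permeant prosubstrate, added with HEK293 cells at 600 cells/well. After 5 h at 37 C/5% CO2 compounds were added; plates stayed at 37 C for 40 h with serial luminescence reads.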

[9] = molecular target: Nuclear receptor subfamily 1 group I member 3 (Homo sapiens) (UniProt Q14994); assay: qHTS assay to identify small molecule agonists of the constitutive androstane receptor (CAR) signaling pathway (AID 1224839); also: nearly all actives have a fitted effect of over 15% in size; also: potency is read from the fitted curve at half-maximal effect
Summary of the method: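 HepG2 cells stably expressing hCAR and a CYP2B6-2.2kb luciferase reporter were treated with compounds at 15 concentrations plus 0.75 uM PK11195 (final) for 24 h at 37 C; luminescence was read after ONE-Glo addition.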

[10] = qHTS assay to identify small molecule agonists of the estrogen related receptor signaling pathway with the pleiotropic PPARgamma coactivator (PGC) from Tox21 10K library (AID 1224842); also: nearly all actives have a fitted effect of over 15% in size
Summary of the method: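 PGC/ERR reporter cells (NTP line) were seeded 2,000 per well, rested 6 h at 37 C/5% CO2, then pin-dosed with compounds in DMSO for 18 h at 37 C; luciferase read by One-Glo luminescence after 30 min at room temperature.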

[11] = molecular target: Thyrotropin receptor (Homo sapiens) (UniProt P16473); assay: qHTS assay to identify small molecule agonists of the thyroid stimulating hormone receptor (TSHR) signaling pathway (AID 1224843; calls by dose curve; also: nearly all actives have a fitted effect of over 45% in size; also: potency is read from the fitted curve at half-maximal effect)
Chain of Thyrotropin receptor (Homo sapiens) (P16473 whole entry, looked up): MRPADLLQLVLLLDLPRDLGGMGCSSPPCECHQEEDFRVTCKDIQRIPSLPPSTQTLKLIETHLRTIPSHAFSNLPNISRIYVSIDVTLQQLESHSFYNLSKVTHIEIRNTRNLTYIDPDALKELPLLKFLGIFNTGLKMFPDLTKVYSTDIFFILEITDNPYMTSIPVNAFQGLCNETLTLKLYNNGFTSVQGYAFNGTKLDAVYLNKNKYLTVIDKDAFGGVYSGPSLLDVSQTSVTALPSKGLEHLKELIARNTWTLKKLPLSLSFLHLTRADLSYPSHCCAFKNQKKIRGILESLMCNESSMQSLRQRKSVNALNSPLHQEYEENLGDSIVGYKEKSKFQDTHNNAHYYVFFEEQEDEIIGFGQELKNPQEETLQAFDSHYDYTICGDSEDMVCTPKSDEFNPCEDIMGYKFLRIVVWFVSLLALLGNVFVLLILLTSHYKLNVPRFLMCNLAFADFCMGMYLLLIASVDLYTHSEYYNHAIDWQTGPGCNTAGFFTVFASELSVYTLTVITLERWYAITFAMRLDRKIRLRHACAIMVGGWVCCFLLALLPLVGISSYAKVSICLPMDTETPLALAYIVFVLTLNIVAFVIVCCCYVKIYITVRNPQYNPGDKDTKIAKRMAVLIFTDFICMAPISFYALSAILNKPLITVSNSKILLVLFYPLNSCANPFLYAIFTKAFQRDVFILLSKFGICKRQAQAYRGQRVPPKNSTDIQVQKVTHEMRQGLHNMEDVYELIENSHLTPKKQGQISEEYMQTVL
Summary of the method: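 Using 15 concentrations per compound in triplicate, cAMP production was monitored in TSHR-HEK293 cells after 30 min compound incubation at RT; HTRF reagents followed, with fluorescence intensity recorded after 1 h.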

[12] = qHTS assay to identify small molecule agonists of H2AX (AID 1224845; active = well fitted activation curve with a large enough effect in the signal ratio in the repeat runs, not every such curve was filed as active; the % refers to the signal ratio)
Summary of the method: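 Wild-type CHO-K1 cells plated overnight, then exposed 3 hr at 37C to compounds at 15 concentrations (0.76% DMSO). Lysed, then HTRF anti-pH2AX(S139)-cryptate/anti-H2AX-d2 detection after 24 hr at room temperature; emissions 665 and 620 nm.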

[13] = qHTS assay to identify small molecule agonists of the estrogen related receptor (ERR) signaling pathway from Tox21 library (AID 1224849; calls by dose curve; also: nearly all actives have a fitted effect of over 15% in size); settings: ERR reporter cell line, ONE-Glo luciferase, 18 h; at 92.4 µM (top of the series) unless noted
Summary of the method: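 Luciferase activity in ERR pathway reporter cells served as the agonist readout; exposure lasted 18 h at 37 C, with ONE-Glo detection after 30 min at room temperature.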

[14] = qHTS RealTime-Glo MT Cell Viability Assay in HepG2 cells - 24 hour (AID 1224867); also: nearly all actives have a fitted effect of over 50% in size; also: potency is read from the fitted curve at half-maximal effect
Summary of the method: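 qHTS, HepG2, 600 cells/well, RealTime-Glo (NanoLuc + prosubstrate) added with cells; 5 h preincubation; DMSO compound addition; 37 C; luminescence at 0/8/16/24/32/40 h.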

[15] = qHTS RealTime-Glo MT Cell Viability Assay in HEK293 cells - 32 hour (AID 1224868); also: nearly all actives have a fitted effect of over 50% in size; also: potency is read from the fitted curve at half-maximal effect
Summary of the method: as §2

[16] = qHTS RealTime-Glo MT Cell Viability Assay in HepG2 cells - 40 hour (AID 1224870); also: nearly all actives have a fitted effect of over 50% in size; also: potency is read from the fitted curve at half-maximal effect
Summary of the method: (§3)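 HepG2 cells mixed with RealTime-Glo MT reagents (NanoLuc plus cell-permeant prosubstrate) were seeded at 600 cells/well, incubated 5 h at 37 C/5% CO2, then pinned with compounds in DMSO; nonlytic luminescence tracked viability during 40 h treatment.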

[17] = qHTS RealTime-Glo MT Cell Viability Assay in HepG2 cells - 8 hour (AID 1224873); also: nearly all actives have a fitted effect of over 55% in size; also: potency is read from the fitted curve at half-maximal effect
Summary of the method: as §3

[18] = qHTS assay to identify small molecule antagonists of the estrogen related receptor signaling pathway with the pleiotropic PPARgamma coactivator (PGC) from Tox21 10K library (AID 1224841; call rule not given here; also: potency is read from the fitted curve at half-maximal effect)
Summary of the method: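 One-Glo luminescence, measured after half an hour at room temperature, quantified reporter output of PGC/ERR cells. These had been plated at 2,000 per well, incubated 6 h, dosed with compounds in DMSO, then kept 18 h at 37 C.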

[19] = qHTS assay to identify small molecule agonists of the hypoxia (HIF-1) signaling pathway (AID 1224846; active = well fitted activation curve with a large enough effect in the signal ratio in the repeat runs, not every such curve was filed as active; the % refers to the signal ratio)
Summary of the method: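 ME-180 HRE-bla reporter cells; compounds in DMSO, 17 h at 37C; read-out beta-lactamase via CCF4-AM FRET.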

| SMILES | Potency [1] | Potency [2] | Potency [3] | Potency [4] | Potency [5] | Potency [6] | Potency [7] | Potency [8] | Potency [9] | Potency [10] | Potency [11] | Potency [12] | activity change, positive = activation [13] | Potency [14] | Potency [15] | Potency [16] | Potency [17] | Potency [18] | outcome [19] |
| --- | --- | --- | --- | --- | --- | --- | --- | --- | --- | --- | --- | --- | --- | --- | --- | --- | --- | --- | --- |
| CCOC(=O)N1CCC(=C2c3ccc(Cl)cc3CCc3cccnc32)CC1 | inactive | 30.6 µM (active) | 54.9 µM (active) and inactive | 61.9 µM (active) | 30.6 µM (active) and 26.6 µM (active) | inactive | 43.6 µM (active) | 21.9 µM (active) and 8.49 µM (active) | – | – | – | – | – | – | – | – | – | – | – |
| C1CC(COCC2CO2)CCC1COCC1CO1 (stereo not drawn) | inactive | – | – | – | – | – | inactive | inactive | inactive | inactive | inactive | inactive | -24.4% (inactive) | inactive | inactive | inactive | inactive | – | – |
| CCCCN(CCCC)CCC(O)c1cc2c(Cl)cc(Cl)cc2c2cc(C(F)(F)F)ccc12 (stereo not drawn) | inactive | – | 21.3 µM (active) | – | – | inactive | – | inactive | inactive | – | inactive | inactive | – | – | inactive | – | inactive | – | – |
| Cc1cc(Nc2ccc(O)cc2)ccc1N | inactive | 24.2 µM (active) | 24.4 µM (active) | 89.4 µM (active) | 19.2 µM (active) | inactive | 24.4 µM (active) | 24.4 µM (active) | inactive | inactive | – | – | – | 48.8 µM (active) | – | – | 43.5 µM (active) | 15.3 µM (active) | – |
| CC(C)(c1cc(Br)c(OCCO)c(Br)c1)c1cc(Br)c(OCCO)c(Br)c1 | inactive | 42.3 µM (active) | – | 87.8 µM (active) | 11.9 µM (active) | inactive | – | 17 µM (active) | – | inactive | – | – | -67.7% (inactive) | – | 13.5 µM (active) | – | inactive | 16.8 µM (active) | – |
| CCc1cccc(CC)c1N(COC)C(=O)CS(=O)(=O)O | inactive | – | inactive | – | inactive | inactive | inactive | – | inactive | inactive | inactive | inactive | -4.79% (inactive) | inactive | inactive | – | inactive | inactive | inactive |
| CNCC[C@H](Oc1cccc2ccccc12)c1cccs1 | 29.8 µM (active) | – | – | – | – | – | – | 23.9 µM (active) | inactive | inactive | inactive | inactive | -62.1% [at 42.5 µM] (inactive) | 23.9 µM (active) | 23.9 µM (active) | 23.9 µM (active) | – | 33.5 µM (active) | inactive |
| NC1(c2ccc(-c3nc4ccn5c(=O)[nH]nc5c4cc3-c3ccccc3)cc2)CCC1 | – | 15 µM (active) | 2.13 µM (active) | – | 3.35 µM (active) | – | – | 6.01 µM (active) | inactive | inactive | inactive | – | – | 23.9 µM (active) | 1.9 µM (active) | – | – | 3.35 µM (active) | – |
| CN(C)c1ccc(N=NS(=O)(=O)O)cc1 | inactive | – | – | 40.1 µM (active) | – | inactive | inactive | 14.5 µM (active) | 25.7 µM (active) | – | inactive | – | – | inactive | – | inactive | – | – | – |
| Nc1cc(Cl)c([N+](=O)[O-])cc1O | inactive | – | – | – | inactive | inactive | inactive | – | – | inactive | inactive | – | -13.4% (inactive) | inactive | – | – | – | inactive | – |
| C=C1C(C)(C)[C@@]2(Cl)C(Cl)[C@]1(Cl)C(Cl)(Cl)C2(Cl)Cl (stereo partly drawn) | inactive | – | 48.1 µM (active) | 111 µM (active) | 60 µM (active) | – | – | – | 21.3 µM (active) | inactive | 13.4 µM (active) | – | -68% (inactive) | – | – | inactive | – | 53.5 µM (active) | – |
